# HCV inhibitor: inhibitors of hepatitis C virus infection. Huh7.5.1 HCVcc-Cre infection, luciferase reporter, 44 h. Potency, µM (titrated, usually from 41.8 µM), for inactives: top-dose activity change, negative = inhibition, hits mostly inhibitors. actives 3.4% (n = 340,000). AID 651820; further: potency means the concentration at half of the fitted maximal effect
#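 HCVcc-Cre virus at an moi near 0.5 was added right after compound to cells cultured 4 h from seeding (1,000 cells/well). Luciferase activity was determined 44 h later, 15 min after substrate addition at RT.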
# Pf growth 96h: P. falciparum growth inhibition at 96 hour, primary screen for plastid delayed-death inhibitors | P. falciparum luciferase reporter growth, 96 h | Potency, µM (titrated, usually from 28.7 µM), for inactives: at the highest dose activity change, negative = inhibition, usual class: inhibitors | actives 6.9% (n = 320,000); further: potency means the concentration at half of the fitted maximal effect
#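 Two-generation exposure (96 h) targets delayed-death phenotype. Reporter parasites carrying integrated firefly luciferase, in red cells at 2% hematocrit and 0.05% parasitemia final, kept at 37 C, 5% CO2; luminescence loss indicates inhibition.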
# HCMV inh: inhibitors of human cytomegalovirus; HFF cells, HCMV-luciferase reporter, 72 h; active compounds read low; activity change, negative = inhibition, % at 57.5 µM; actives 4.5% (n = 410,000); AID 1259415; in the data active means activity change below about -60%; inconclusive means no clear call, values can overlap the other calls; inactive means above about -39%
#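 After 16 h attachment at 37C, HFF cells received test compound and HCMV-luciferase (1 PFU/cell); reporter luminescence read 72 h later, data normalized against buffer-only and known inhibitor Salinomycin.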
# Pf growth 48h: inhibits P. falciparum growth in the first generation, 48 h | P. falciparum luciferase growth in erythrocytes, 48 h | Potency, µM (series often up to 28.7 µM), inactives show at the highest dose activity change, negative = inhibition, usual class: inhibitors | actives 5.9% (n = 310,000) | AID 504832; further: potency means the concentration at half of the fitted maximal effect
#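 Luminescence readout; reporter = integrated firefly luciferase in P. falciparum. RBC culture at 2% hematocrit, 0.1% parasitemia final, 37 C/5% CO2; decreased signal taken as growth inhibition.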
# An asterisk follows results filed as active; ? = inconclusive; / = no result given; [ ] = remark or other dose. The list is not random: actives were taken first. Their share in the collection is about 13%. Unless noted, the call rests on the fitted dose curve; in most records, active means well fitted inhibition curve with a large enough effect; inconclusive means small, poorly fitted or top-dose-only effect, or another doubt; inactive means no such curve, though single readings can be large or run the other way. On the % scale 0 is the no-effect control and ±100 the full control effect.
SMILES,HCV inhibitor,Pf growth 96h,HCMV inh,Pf growth 48h
CCc1nc2ccccc2n1CCCCOc1ccc(Cl)cc1,/,/,-19,/
CCS(=O)(=O)N1CC(=O)N(c2ccc(Cl)cc2C)C(C)(C(=O)NC2CCCCCC2)C1 (configuration not stated),/,/,0,/
CCN(c1cccc(C)c1)S(=O)(=O)c1nnc(NC(=O)c2ccccc2Cl)s1,/,/,-29,/
Cc1ccc(CNC(=O)CCCN2C(=O)CCn3nc(-c4cn(C)c5ccccc45)cc32)cc1,/,/,3,/
O=C(NC(c1ccc(-c2ccccc2)cc1)c1cnccn1)C1CCN(CCCOc2ccccc2)CC1 (configuration not stated),/,/,-36,/
COc1cccc(C2c3c(-c4ccccc4O)n[nH]c3C(=O)N2Cc2ccco2)c1 (configuration not stated),15%,-27%,18,?
CC1=C(CC(=O)c2ccccc2)C(=O)c2ccccc2C1=O,?,0.83µM*,-99*,0.74µM*
COc1ccc(OC)c2[nH]c(=O)c(CCNC(=O)c3ccc(S(=O)(=O)N4CCCCC4)cc3)cc12,-23%,55%,35,9.3µM*
O=C1CNC(=S)N1C1CCCCCC1,9%,1%,-2,-1%
Cc1ccc(C)c(NC(=O)C(=O)NCCc2csc3nc(-c4ccccc4C)nn23)c1,/,/,-68*,/
C=Cn1ccnc1P(=S)(c1ccc2c(c1)c1ccccc1n2CC)c1nccn1C=C,?,1%,?,2.9µM*
O=C(Nc1ccc(Br)c(C(F)(F)F)c1)c1ccccc1,-27%,-17%,-90*,71%
O=C(Nc1ccccc1C(=O)Nc1ccccc1)c1ccco1,-6%,?,9,2%
CCn1cc(CN2CCN(C)C(CCO)C2)c2ccccc21 (configuration not stated),-9%,13µM*,-24,5%
Cc1ccccc1NC(=O)C(C)SCc1ccccc1 (configuration not stated),7%,-18%,7,-7%
Cn1c(=O)n(-c2ccc3c(c2)OCO3)c2nc(-c3ccc(Cl)cc3)nc(C(N)=O)c21,/,/,-15,/
COc1ccc(-c2csc(C(C)(O)c3ccccc3)n2)cc1 (configuration not stated),/,/,12,/
Cc1cc2nc(CO)[nH]c2cc1C,1%,80%,-26,19%
COc1ccc2c(c1)CCc1c(C(=O)Nc3ccccc3C(F)(F)F)noc1-2,/,/,25,/
CCOC(=O)[C@]12CCCC=C1N(Cc1cccc3ccccc13)C(=O)[C@H](CC(=O)N1CCCC1)C2,/,/,-8,/
OC(CN1CCN(Cc2ccccc2)CC1)c1ccc(F)cc1 (configuration not stated),17%,-29%,-4,?
COc1ccc(C(=O)NC2CCN(CC(=O)NC3CCCCC3)CC2)cc1,15%,5%,-8,22%
CC(C)S(=O)(=O)N1CCN(c2ccnc3cc(Cl)ccc23)CC1,2%,9.3µM*,?,5.2µM*
COc1cc(NC(=O)c2ccc([N+](=O)[O-])o2)ccc1NC(=O)c1ccco1,-2%,?,?,-10%
COc1cc(C(=O)C(=O)N2CCN(c3ccccc3)CC2)cc2ccccc12,/,/,-2,/
SMILES,HCV inhibitor,Pf growth 96h,HCMV inh,Pf growth 48h
Cc1ccc(C(=O)c2cn(Cc3ccc(F)cc3)c3nc(C)ccc3c2=O)cc1,/,/,-2,/
CCN1CCC(N(Cc2ccc3c(c2)OCO3)C(=O)Nc2ccccc2OC)CC1,/,/,-5,/
CCc1nc2ccc(C(=O)NCCOc3ccc(OC)cc3)cn2c1N(CCN(C)C)CC1CC1,/,/,-64*,/
O=C1C(C=NCCCN2CCCC2=O)=C(O)c2ccccc21,-5%,13µM*,95,143%
COC(=O)C1=C(c2ccc(OC(F)(F)F)cc2)C[C@@H]2CC[C@H]1N2C(=O)NCc1ccc(F)cc1,?,?,-21,?
Cc1cc(-c2ccccc2)cc(-c2ccccc2)[n+]1C,-25%,0.93µM*,?,10µM*
O=C(Nc1ccc(F)c(F)c1)c1cccnc1,24%,10µM*,34,/
COc1ccc(OCC#CCN2CCNCC2)cc1,0%,1.9µM*,-8,16%
CCOC(=O)c1c(C)[nH]c(C2=NNC(=Nc3ccccc3)SC2)c1C,?,3.7µM*,-26,3.3µM*
COc1cccc(NS(=O)(=O)c2ccc3c(c2)CCCN3C(C)=O)c1,-11%,-28%,-60*,/
O=C(C(=O)c1ccc(O)cc1)c1ccccc1,5%,227%,-2,2%
O=C(Nc1ccccc1)c1ccc(S(=O)(=O)Nc2cccc(O)c2)cc1,?,35%,-32,2%
CCN(CC)CC(=O)Nc1ccc2c(c1)N(C(=O)CN(CC)CC)c1ccccc1CC2,?,/,5,10µM*
CCOc1ccccc1NC(=O)Cn1c(=O)n(Cc2ccco2)c(=O)c2ccc(C(=O)NC3CCCC3)cc21,/,/,23,/
CCOC(=O)c1c(C)[nH]c(C2=NNC(=Nc3ccc(OCC)cc3)SC2)c1C,?,15µM*,8,?
Cc1ccc(C(=O)Nc2cccnc2)cc1S(=O)(=O)N1CCCCC1,?,2.1µM*,-35,?
O=C(Nc1ccccc1)NC1CCS(=O)(=O)C1 (configuration not stated),6%,9.3µM*,21,10%
O=C(CNS(=O)(=O)c1ccccc1)N/N=C/c1ccccc1[N+](=O)[O-],-2%,-16%,-65*,18%
Cc1ccc(NC(=S)NCCSc2ccc(Cl)cc2)cc1,-15%,?,?,12µM*
CC(=O)Nc1ccc2c(c1)Cc1c-2cc(Br)c(N)c1Br,11µM*,/,-22,/
Cc1nccn1Cc1ccc(Cl)nc1,13%,?,-25,10µM*
O=C(NCC12CC3CC(CC(C3)C1)C2)c1cc2nc(-c3ccc(Cl)cc3)cc(C(F)(F)F)n2n1,/,/,12,/
COc1ccc(OC)c(Nc2sc(C(=O)c3ccccc3)c(N)c2S(=O)(=O)c2ccccc2)c1,/,/,-3,/
Cc1nc(N2CCCCC2)c2c(C)c(C(=O)Nc3cccc(C(F)(F)F)c3)sc2n1,25µM*,-30%,-60*,2.6µM*
COc1cc(OC)c(NC(=O)CCCn2nc(C)c3c(C)n(-c4ccccc4)nc3c2=O)cc1Cl,/,/,-10,/
SMILES,HCV inhibitor,Pf growth 96h,HCMV inh,Pf growth 48h
CN(C)[C@@H]1C(=O)C(C(N)=O)=C(O)[C@@]2(O)C(=O)C3=C(O)c4c(O)cccc4[C@@](C)(O)C3C[C@@H]12 (some centres not stated),-8%,2.1µM*,20,7.4µM*
COc1ccc(CN2C(=O)CN(S(C)(=O)=O)CC2(C)C(=O)Nc2ccc3c(c2)OCCO3)cc1OC (configuration not stated),/,/,-20,/
Cc1ccc(C)c(NC(=O)CCc2c(C)nn(-c3ccc(N4CCCC4)nn3)c2C)c1,/,/,-14,/
Cc1coc2c(C)c3oc(=O)c(CCC(=O)N4CCCCC4)c(C)c3cc12,/,/,-20,/
Cn1c(=O)c2cc(NC(=O)Nc3cccnc3)ccc2n1Cc1cccc(C(F)(F)F)c1,/,/,0,/
C=C1N(S(=O)(=O)C(F)(F)F)CCC12CN(S(=O)(=O)c1ccc(C)cc1)c1ccccc12 (configuration not stated),/,/,-70*,/

# Screening results deposited in PubChem by National Center for Advancing Translational Sciences (NCATS).
